Laboratory results taken from PubChem BioAssay AID1778 (Sanford-Burnham Center for Chemical Genomics, 2009).
Screen size: about 290,000 compounds; about 260 (0.09%) were called active. This is one part of a sample in which actives are shown more often than they occur. Rule as the data show it: active = inhibition above about 50%; inactive = the rest. Potency and affinity values are given separately.

Biological target: Kappa-type opioid receptor (Homo sapiens) (UniProt P41145)
Assay: kappa opioid receptor blockers – cell-based, luminescence, uHTS (AID 1778)
Conditions: KOR beta-arrestin recruitment, antagonist mode, hits give high values; at 10 µM unless noted

Kappa-type opioid receptor (Homo sapiens), sequence (P41145 whole entry, looked up): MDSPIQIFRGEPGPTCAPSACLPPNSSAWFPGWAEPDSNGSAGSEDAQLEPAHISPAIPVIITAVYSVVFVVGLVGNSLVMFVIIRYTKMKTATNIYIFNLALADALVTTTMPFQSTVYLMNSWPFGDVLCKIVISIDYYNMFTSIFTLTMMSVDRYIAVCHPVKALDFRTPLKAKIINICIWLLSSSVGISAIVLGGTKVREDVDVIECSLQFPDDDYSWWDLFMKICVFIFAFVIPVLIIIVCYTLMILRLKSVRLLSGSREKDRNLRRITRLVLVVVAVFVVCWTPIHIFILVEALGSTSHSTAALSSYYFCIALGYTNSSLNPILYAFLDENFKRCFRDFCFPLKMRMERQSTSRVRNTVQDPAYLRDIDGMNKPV

| SMILES | inhibition |
| --- | --- |
| O=C(NCCc1ccccc1)C1CC(=O)N(C2CCCC2)C1 (configuration not stated) | -27.2% (inactive) |
| COc1ccc(C(=O)N/N=C(\C)CC(=O)Nc2ccccn2)cc1OC | 3.4% (inactive) |
| Cc1cn(-c2cc(C(=O)Nc3ccc(C)c(NC(=O)C(=O)c4c[nH]c5ccccc45)c3)cc(C(F)(F)F)c2)cn1 | 0.6% (inactive) |
| COc1cc2c(cc1OC)CN(C(=O)CCNS(=O)(=O)c1ccccc1F)CC2 | 5.3% (inactive) |
| CC1(C)CC(=O)C(/C=N/c2ccccn2)=C(O)C1 | 40.5% (inactive) |
| Fc1ccc(-c2ccnc(=S)[nH]2)cc1 | 2.9% (inactive) |
| Cc1ccc(NS(=O)(=O)c2cccc3cccnc23)c(Cl)c1 | 19.4% (inactive) |
| Cc1cccc(N2CCCn3c2nc2c3c(=O)n(CCN3CCOCC3)c(=O)n2C)c1 | -4% (inactive) |
| O=C(CCN1CCN(c2ccccc2)CC1)Nc1nccs1 | 11.6% (inactive) |
| CCc1nnc(NC(=O)c2ccc(-c3ccccc3F)o2)s1 | -18.1% (inactive) |
| COCC1CCN(C(=O)c2cc(COc3ccc(-n4cncn4)cc3)on2)C1 (configuration not stated) | -15.5% (inactive) |
| C#CCOCCOCCOCCNc1nc(N2CCN(C(=O)[C@H](Cc3cc4ccccc4[nH]3)n3cc([C@@H](N)Cc4ccc(O)cc4)nn3)CC2)nc(N2CCN(C(=O)[C@H](Cc3cc4ccccc4[nH]3)n3cc([C@@H](N)CC(C)C)nn3)CC2)n1 | 51.3% (active) |
| O=C(O)/C(=C/c1ccco1)c1ccccc1 | -9.6% (inactive) |
| O=C(O)/C=C/c1cccnc1 | 17.9% (inactive) |
| Cc1csc(NC(=O)CCCc2cccs2)n1 | 1.1% (inactive) |
| CCC(=O)Nc1ccc(NC(=O)c2cccc3ccccc23)cc1 | -36.8% [at 20 µM] (inactive) |
| CC1=NN(c2ccccc2)C(=O)/C1=C/N(C)C | 3.4% (inactive) |
| COc1ccc(C2=NN(C(=O)c3cccs3)C(c3ccccc3OC)C2)cc1OC (configuration not stated) | 3.2% (inactive) |
| CN(CC(=O)Nc1ccc(F)c(F)c1F)C(=O)c1ccc(=O)[nH]c1 | 31.4% (inactive) |
| O=C(CCN1C(=O)S/C(=C/c2ccc(Cl)cc2)C1=O)N1CCOCC1 | 36.7% (inactive) |
| C/C=C(/C)C(=O)O[C@@H]1c2cc3c(c(OC)c2-c2c(cc(OC)c(OC)c2OC)[C@@H](OC(C)=O)[C@@H](C)[C@H]1C)OCO3 | 10.7% (inactive) |
| Oc1[nH]c2ccccc2c1N=NC(=S)NCC1CCCO1 (configuration not stated) | -22% (inactive) |
| O=C(N/N=C/c1ccccn1)c1ccccc1 | 30.7% (inactive) |

| SMILES | inhibition |
| --- | --- |
| COc1ccccc1N(CC(O)COc1ccccc1)S(=O)(=O)c1ccccc1 (configuration not stated) | 25.7% (inactive) |
| CCO/C(=C/c1sc2ccc(OC)cc2[n+]1CCCS(=O)(=O)[O-])CC | 2.7% (inactive) |
| CN(C)C(=O)c1c2c(nc3ccccc13)-c1ccccc1CC2 | 7.9% (inactive) |
| CCCC(=O)OCCNc1cc(SCc2ccco2)c2nonc2c1[N+](=O)[O-] | 9.3% (inactive) |
| O=C(/C=C/c1cccc([N+](=O)[O-])c1)c1cccs1 | 14.1% (inactive) |
| Cc1cc(C)cc(NC(=O)c2ccc3c(c2)CCN3S(C)(=O)=O)c1 | -4.2% (inactive) |
| C/C(=N\NC(=O)COc1ccccc1-c1ccccc1)c1ccccn1 | 99% (active) |
| O=C(NNC(=O)c1ccccc1[N+](=O)[O-])c1ccccn1 | -1.3% [at 20 µM] (inactive) |
| CN(Cc1cnn(-c2ccccc2)c1)C(=O)C1CCC(=O)N(C2CC2)C1 (configuration not stated) | 9.1% (inactive) |
| COc1cc(C(=O)N/N=C(\C)c2ccccn2)cc(OC)c1OC | -6.4% (inactive) |
| CCN1CCN(C(=S)c2ccc(Cl)cc2)CC1 | 12.5% (inactive) |
| C(=N\Nc1nc(-c2ccccn2)nc2ccccc12)/c1ccccc1 | 76.2% (active) |
| CN1/C(=C\C=C2/SC(=S)N(CC(=O)O)C2=O)C(C)(C)c2ccccc21 | 77.1% [at 20 µM] (active) |
| Cc1cccc(C)c1NC(=O)C1CCCN1S(=O)(=O)c1ccccc1 (configuration not stated) | -40.1% (inactive) |
| CN(C)c1cc(Nc2cccc(O)c2)c([N+](=O)[O-])c2nonc12 | -7.7% (inactive) |
| CCSc1nc2c(cnn2-c2ccc(C)cc2)c(=O)[nH]1 | -21.4% (inactive) |
| c1cncc(-c2cn(C[C@H]3CC[C@@H]([C@@H]4CC[C@H](Cn5cc(-c6cccnc6)nn5)O4)O3)nn2)c1 | -10.8% [at 20 µM] (inactive) |
| CC(C)C(=O)NNC(=O)c1ccccn1 | 13.4% (inactive) |
| O=[N+]([O-])c1c(Nc2ccccc2O)ccc2nonc12 | 35.9% (inactive) |
| Cc1cccc(C(=O)OCC(=O)Nc2ccc(N3CCCCC3)cc2)c1O | -7.8% (inactive) |
| N=C1/C(=C\c2ccc(-c3cccc(Cl)c3)o2)C(=O)N=C2SC=C(c3ccccc3)N12 | 29.8% (inactive) |
| Cc1ccc(Cc2cnc(NC(=O)c3cccs3)s2)cc1 | -17.2% (inactive) |
| COc1cccc(NC(=O)C2CCN(C(=O)NC3CCCCC3)CC2)c1 | -51.6% (inactive) |

| SMILES | inhibition |
| --- | --- |
| CCN(CC)S(=O)(=O)c1ccc(C(=O)NCC(=O)N/N=C/c2ccccc2OC)cc1 | -11.7% (inactive) |
| CC(C)Cc1nc2oc3c(Cl)ncnc3c2c2c1CCC2 | 32.2% (inactive) |
| O=C(NCc1ccc(Cl)cc1)c1cc(=O)[nH]c2ccccc12 | -54.2% (inactive) |
| COc1ccc(CCN2C(=O)C(Oc3ccccc3)C2c2ccc3c(c2)OCO3)cc1 (configuration not stated) | -53.4% (inactive) |
| N#Cc1ccc(CN2CCN(C(=O)c3ccccc3)CC2)c(Cl)c1 | -1.5% (inactive) |
| Oc1c(Cl)cc(CN2CCCCC2)c2cccnc12 | -1.6% (inactive) |
| CCOC(=O)Nc1sc2nc(C)cc(C)c2c1-n1cccc1 | -25.7% (inactive) |
| Cc1[nH][nH]c(=O)c1C(c1c(C)[nH][nH]c1=O)c1cn(Cc2ccccc2Cl)c2ccccc12 | -4% (inactive) |
| Cc1ccc(N(C(=O)CNC(=O)c2ccco2)C(C(=O)NCC2CCCO2)c2ccccc2)cc1 (configuration not stated) | -12.5% (inactive) |
| Cc1cc(C)cc(N2C(N)=NC(N)=NC2c2ccccc2F)c1 (configuration not stated) | 1.5% (inactive) |
| CCOc1ccc(NC(=O)c2ccc(NC(=S)NC3CCCCC3)cc2)cc1 | 5.4% [at 20 µM] (inactive) |
| Cc1ccc(NC(=O)C23CCC(C)(C(=O)[C@H]2Br)C3(C)C)cc1 (some centres not stated) | -3.6% (inactive) |
| COCCN=c1scc(-c2ccc3c(c2)NC(=O)CO3)n1/N=C(\C)c1ccc(O)cc1 | 15.8% (inactive) |
| Cc1ccc(S(=O)(=O)Nc2ccnc3ccccc23)cc1 | 6.9% (inactive) |
| O=C1COc2ccc(S(=O)(=O)NCc3ccc(Cl)cc3)cc2N1 | -23.4% (inactive) |
| CCOc1ccc2noc3c2c1C(=O)c1ccccc1-3 | 7.4% (inactive) |
| CCC(=O)Nc1ccc(C(=O)n2ccc(C)n2)cc1 | 5.2% (inactive) |
| CCn1c(SCC(=O)Nc2nc3c(s2)CCCC3)nc2c1c(=O)n(C)c(=O)n2C | -6.8% (inactive) |
| Cc1c(Cl)cccc1NC(=S)N1CCCN(Cc2ccccc2F)C1 | -15.1% (inactive) |
| CCN(CC)C(=O)Oc1ccc(Cl)c2cccnc12 | 16.1% [at 20 µM] (inactive) |
| O=C(NNc1nc2c(F)cc(F)cc2s1)c1ccccc1 | 30.3% (inactive) |
| Cc1ccc(NC(=S)NCCN2CCOCC2)cc1C | 16.7% (inactive) |
| C/C(=N\Nc1ncc(Cl)cc1Cl)c1ccc(C#N)cc1 | -10% (inactive) |

| SMILES | inhibition |
| --- | --- |
| Cc1cc(C)cc(NC(=O)CSc2nnc(-c3cc(C)[nH]n3)n2N)c1 | -17.6% (inactive) |
| Cc1cccc(N(C(=O)c2snc(C(N)=O)c2N)C(C(=O)NC2CCCC2)c2ccncc2)c1 (configuration not stated) | 12.2% (inactive) |
| Cc1cccc(N2CCN(S(=O)(=O)c3cccc4nonc34)CC2)c1C | 3% (inactive) |
| COc1ccc(C(=O)N/N=C(\C)c2ccccn2)cc1OC | 95% (active) |
| Cc1ccc(-n2[nH]c(C)c(/C=N/c3cccc(C)n3)c2=O)cc1 | 21.8% (inactive) |
| Cc1cc(NC(=O)c2cc(C3CC3)on2)n(-c2ccccc2)n1 | -9.5% (inactive) |
| Cc1ccccc1Cn1cc(NC(=O)CCCn2nc([N+](=O)[O-])cc2C)cn1 | 16.3% (inactive) |
| N/C(=N\OC(=O)c1ccc2c(c1)OCO2)c1cccnc1 | -2.2% [at 20 µM] (inactive) |
| O=C(O)c1ccccc1Nc1cc(Cl)c2nonc2c1[N+](=O)[O-] | 34.1% (inactive) |
| Cc1c(Nc2cc(N3CCOCC3)c3nonc3c2[N+](=O)[O-])c(=O)n(-c2ccccc2)n1C | 25.4% (inactive) |
| CCOC(=O)c1[nH]c(C)c(C(=O)OCc2c(C)noc2C)c1C | -46% (inactive) |
| CCOc1ccc(C(=O)C(CCC(CN(C)C)C(=O)c2ccc(OCC)cc2)CN(C)C)cc1 (configuration not stated) | 15.2% (inactive) |
| Cc1cccc(C)c1NC(=O)C(c1cccs1)N(Cc1ccco1)C(=O)Cn1nnc2ccccc21 (configuration not stated) | 53.4% (active) |
| C/C(=N\NC(=O)c1ccccn1)c1ccc(Cl)cc1 | -13.1% (inactive) |
| CC1=NN(c2ccccc2)C(=O)/C1=C/C=C/c1ccccc1 | -38.6% (inactive) |
| Cc1ccc(C(=O)N/C(=C\c2ccc(F)cc2)C(=O)NCCCn2ccnc2)cc1 | 21.6% (inactive) |
| COc1cccc(NC(=O)CSc2nc3ccccc3n2C)c1 | 2.2% (inactive) |
| Oc1c(C(c2cccs2)N2CCN(c3ccccc3)CC2)ccc2cccnc12 (configuration not stated) | 2.5% (inactive) |
| COc1ccc(OCc2nnc(SCC(=O)Nc3ccccc3C#N)o2)cc1 | -9.7% (inactive) |
| CCOCCCNC(=O)c1cc(=O)n(Cc2cccc(C)c2)c2ccccc12 | 3.1% (inactive) |
| CC(=O)OC[C@H]1O[C@@H](O/N=C/[C@@H](C)[C@H](OCc2ccccc2)C(C)C)[C@H](OC(C)=O)[C@@H](OC(C)=O)[C@@H]1OC(C)=O | -20.6% (inactive) |
| COc1ccc(NC(=O)CCCN2C(=O)C(c3ccccc3)Oc3cccnc32)cc1OC (configuration not stated) | 7% (inactive) |
| Cn1c(CCNC(=O)c2ccccc2)nc2cc(NC(=O)C3CCCCC3)ccc21 | 1.3% (inactive) |
